Rows were chosen to be rich in hits. Some 2.9% of all compounds tested hit in one or more screens of this group.
MmCpn inh = blocks the Methanococcus maripaludis chaperonin Mm-Cpn; 0.031% of 330,000 active; Potency, µM (doses to about 76.9 µM), most hits filed as inhibitors; purified Mm-Cpn ATPase, ADP Transcreener TR-FRET; AID 504842; active = well fitted inhibition curve with a large enough effect; inconclusive = small, poorly fitted or top-dose-only effect; also: nearly all actives have a fitted effect of over 80% in size
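Reaction buffer contained 30 mM Tris pH 7.4, 100 mM KCl, 5 mM MgCl2 and 1 mM DTT. Mm-CPN (25 nM final) hydrolysed 10 uM ATP over 30 min at 37°C; ADP was read by HTRF.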
TSG101-PTAP inh = blocks PTAP/TSG101 interaction to inhibit HIV-1 budding; Q99816; Fluorescence polarization, FITC-PTAP peptide / Tsg101 binding; Potency, µM (highest dose often 115 µM), most hits filed as inhibitors; 340,000 tested, under 10 active; AID 493005; active = well fitted inhibition curve with a large enough effect in the main read-out, with a control signal flat, not every such curve was filed as active; inconclusive = small, poorly fitted or top-dose-only effect, or effect the other way, or a change in a side signal; inactive = no such curve, though single readings can be large or run the other way
Target sequence (Q99816 whole entry, looked up): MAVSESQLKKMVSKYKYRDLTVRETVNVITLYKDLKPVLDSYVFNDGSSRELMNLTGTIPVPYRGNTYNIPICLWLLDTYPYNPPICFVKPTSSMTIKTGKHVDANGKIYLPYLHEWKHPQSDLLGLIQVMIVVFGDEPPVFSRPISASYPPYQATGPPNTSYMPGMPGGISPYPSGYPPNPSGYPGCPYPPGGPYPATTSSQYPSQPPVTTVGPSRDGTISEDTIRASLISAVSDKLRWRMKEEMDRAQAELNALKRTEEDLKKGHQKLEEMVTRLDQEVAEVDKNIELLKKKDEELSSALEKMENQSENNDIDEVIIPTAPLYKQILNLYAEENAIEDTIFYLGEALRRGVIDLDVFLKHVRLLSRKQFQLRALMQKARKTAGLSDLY
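Fluorescence polarization binding of Tsg101 binding domain (10 uM final) to FITC-labeled PTAP peptide (50 nM final) in HEPES pH 7.5 buffer with NaCl, Tween 20, EDTA, TCEP. Compounds added before peptide; binding 20 min at RT.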
Rango complex inh = prevents formation of the Rango-importin beta complex; Rango CFP/YFP FRET sensor + importin beta, 45 min; 0.031% of 340,000 active; Q14974; Potency, µM (series often up to 92.2 µM); also: nearly all actives have a fitted effect of over 15% in size
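Inhibition scored from the CFP 486 nm/YFP 530 nm FRET ratio 45 min after adding 0.125 microM importin beta to 50 nM Rango biosensor preincubated 5 min with compound (room temperature, PBS with DTT, Tween-20, BSA). No-importin wells as positive control.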
DRD3 agonist = D3 dopamine receptor (human) agonism; 0.58% of 410,000 active; P35462; D3R DiscoveRx beta-arrestin cells, luminescence, 90 min; max activation, %; AID 652048; in the data active = max activation above about 30%
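Cells at 1500/well, incubated overnight, then treated with pinned compounds (dopamine as control) for 90 min at 37 degrees C. DiscoveRx reagent added for 30 - 60 minutes at room temperature; luminescence read.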
DRD3 antagonist = D3 dopamine receptor (human) antagonism. P35462. D3R cells, DiscoveRx beta-arrestin luminescence, antagonist mode; hits give low values. max response, negative = inhibition, %. 2.5% of 360,000 active. AID 652054; in the data active = max response below about -50%; inconclusive = no clear call, values can overlap the other calls
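Cells expressing the human receptor were seeded at 1500 cells/well, incubated overnight at 37 degrees C in 5% CO2, then exposed to library compounds with dopamine controls for 90 minutes at 37 degrees C before luminescent detection.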
Rango release inh = prevents RanGTP from dissociating the Rango-importin beta complex. O95149+P62826. Biochemical FRET Rango-importin beta, RanGTP-induced dissociation. Potency, µM (doses to about 46.1 µM). 0.071% of 340,000 active. AID 540253; also: nearly all actives have a fitted effect of over 45% in size
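Rango FRET biosensor (snurportin-1 IBB flanked by N-terminal EYFP and C-terminal CFP10) at 0.1 uM, with 0.25 uM importin beta in PBS, 1mM DTT, 0.02% Tween-20, 0.1% BSA. 0.6 uM Ran, 2mM GTP and 0.2 uM RCC1 were then added for 45 min at room temperature. Inhibition read as loss of FRET rise.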
Numbers stand for hits; - = inactive; ? = inconclusive; . = not tested or not shown; ! = not active in a repeat. Unless noted, calls follow the shape of the full dose curve.

SMILES | MmCpn inh | TSG101-PTAP inh | Rango complex inh | DRD3 agonist | DRD3 antagonist | Rango release inh
Cc1sc2ccccc2c1CNC[C@H]1O[C@@H](n2ccc(N)nc2=O)[C@H](O)[C@@H]1O | . | . | . | - | - | .
COc1cccc(NC(=O)Cn2c(=O)n(-c3ccc(Cl)cc3)c(=O)c3oc4ccccc4c32)c1 | . | . | . | - | . | .
CCN(CC)C(=O)C1CCCN(Cc2ccc3c(c2)OCO3)C1 (stereo not given) | - | - | - | - | - | -
Cc1cccc(C(=O)NC2CC3CCCC(C2)N3Cc2ccccc2)c1 (stereo not given) | - | - | - | - | -112 | -
O=C1C(Cc2ccccc2)Nc2ncnc(N3CCc4ccccc4C3)c2N1Cc1ccc(Cl)cc1 (stereo not given) | - | - | ? | - | -59.2 | -
CCc1c(C)nc(N2CCOCC2)[nH]c1=O | - | - | - | - | - | -
COc1ccc(Cn2c(N)c(C#N)c3nc4ccccc4nc32)cc1OC | - | - | ? | - | - | 12µM
CCOc1ccccc1N1CCN(Cc2ccc(OC)c(OC)c2)CC1 | - | - | - | - | - | -
Cc1cccc(Cn2c(SCc3ccc(C(=O)NCCc4ccccc4)cc3)nc3cccnc32)c1 | . | . | . | - | . | .
CCOC(=O)CS(=O)(=O)c1nc(-c2ccccc2)cc(C(F)(F)F)n1 | - | - | - | - | -69 | -
N/C(=N\OC(=O)c1ccc(Cl)c([N+](=O)[O-])c1)c1ccccn1 | - | - | - | - | ? | -
CCc1ccc(CNC(=O)c2cnc3sc(N4CCOCC4)nn3c2=O)cc1 | . | . | . | - | . | .
CCN1CCN(c2ncnc3scc(-c4ccc(C)cc4)c23)CC1 | - | - | ? | - | -92.3 | -
Fc1ccc(NC(=S)NC2CCN(Cc3ccccc3)CC2)cc1 | - | - | - | - | -55 | -
CCOc1ccc(-n2cc(-c3ccccc3)c3c(NC4CCCC4)ncnc32)cc1 | . | . | . | - | . | .
COCCNCCCOc1ccc(Br)cc1Cl | - | - | - | - | -78 | -
S=C(Nc1ccc(Cl)c(Cl)c1)NC1CCCCC1 | - | - | - | - | - | -
CC1CCN(C(=O)c2cccc(NC(=O)c3nsc4ccccc34)c2)CC1 | . | . | . | - | . | .
O=C1C(Cc2ccccc2)Nc2ncnc(N3CCCCC3)c2N1Cc1ccc(Br)cc1 (stereo not given) | - | - | - | - | -98.5 | -
Clc1ccc(OCCN2CCOCC2)cc1Cl | - | - | - | - | -66 | -
CCC(C)NCCOCCOc1cc(C)c(Cl)c(C)c1 (stereo not given) | - | - | - | - | ? | -
O=C(Nc1ccc(Cl)c(Cl)c1)C1CCN(C(=O)c2ccco2)CC1 | - | - | - | - | -81 | -
CC(C)Oc1ccccc1C1CC(=O)Nc2cc3c(cc21)OCCO3 (stereo not given) | - | - | - | 36.2 | - | -
CCOC(=O)c1c(C(F)(F)F)cc(-c2ccc(F)cc2)nc1C | - | - | - | - | - | -
CNCCOc1ccc(Cl)c(Cl)c1 | - | - | - | - | -62 | -
SMILES | MmCpn inh | TSG101-PTAP inh | Rango complex inh | DRD3 agonist | DRD3 antagonist | Rango release inh
CC(C)(C)c1ccc(-c2nc(SCC(=O)Nc3ccccc3F)n3[nH]c(=O)cc3n2)cc1 | . | . | . | - | . | .
Cc1ccc(OC(C)C(=O)NCC2(N3CCOCC3)CCCCC2)cc1C (stereo not given) | . | . | . | - | . | .
O=C(Cc1csc(Nc2nc(=S)[nH]c3ccccc23)n1)NCCCN1CCN(c2ccccc2F)CC1 | - | - | ? | - | -69.2 | ?
O=C(N/N=C/c1cccnc1)c1cccc(N2CCCC2=O)c1 | - | - | - | - | - | -
Cc1ccc(CN2CCN(Cc3ccc(C)s3)CC2CCO)cc1 (stereo not given) | - | - | - | - | -96 | -
COc1ccc(N2CCN(Cc3cc4c(cc3Br)OCCO4)CC2)cc1 | - | - | - | - | - | -
Cc1cccc(CN2CCC(C(=O)Nc3cccc(-c4cccc(F)c4)c3)CC2)n1 | - | - | - | - | - | -
O=C(c1ccccc1)N(Cc1ccccc1)c1ccccn1 | - | - | - | - | - | -
c1cnc(N2CCN(c3ncc4c(n3)CCNC4)CC2)nc1 | . | . | . | - | . | .
CCCn1c(-c2ccccc2)nc2c(=O)n(C)c(=O)[nH]c21 | - | - | - | - | - | -
COC(=O)C1=C(C(=O)c2ccccc2)C(c2ccc(OC)c(OC)c2)Nc2nnnn21 (stereo not given) | - | - | ? | - | -75 | -
Cn1cc(C(=O)c2ccccc2C(=O)O)cc1C(=O)C(Cl)(Cl)Cl | - | - | - | - | - | -
COCCNC(=O)C(c1ccc(C)cc1)N(Cc1ccco1)C(=O)CCC(=O)Nc1ccccn1 (stereo not given) | - | - | - | - | -89 | -
Cn1ncc2c(N3CCN(c4cccc(Cl)c4)CC3)ncnc21 | . | . | . | - | . | .
O=[N+]([O-])c1ccc(OCC(O)CN2CCN(c3ccccc3F)CC2)cc1 (stereo not given) | - | - | - | 59 | - | -
Cc1cc(C)cc(NC(=O)c2cc(S(=O)(=O)N3CCOCC3)cn2C)c1 | . | . | . | - | . | .
Cc1ccccc1S(=O)(=O)N1[C@@H](c2ccccc2)C(C(=O)O)=CC[C@H]1c1ccc(Cl)cc1 | - | - | - | - | -56 | -
COc1ccc(-c2cc(C(F)(F)F)nc(S(C)(=O)=O)n2)cc1 | - | - | - | - | -75 | -
CCOC(=O)C1CCN(Cc2nnnn2CCc2ccccc2)CC1 | - | - | - | - | - | -
O=C(CCn1cnnn1)Nc1cc(C(F)(F)F)cc(C(F)(F)F)c1 | . | . | . | - | . | .
COc1ccc(NC(=O)CCc2ccc(OC)c(OC)c2)cn1 | - | - | ? | - | - | -
CCN1CCN(c2oc(COc3ccc(-c4ccccc4)cc3)nc2C#N)CC1 | - | - | - | - | -80.3 | -
Cc1c(NC(=O)CSc2nc3ccccc3[nH]2)c(=O)n(-c2ccccc2)n1C | - | . | - | - | -77.8 | -

Bioassay records from PubChem.
